The whole screen tested about 340,000 compounds, of which about 3,300 (0.97%) were called active.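 How the source made its calls: active means maximum activity change below -70%; inconclusive means maximum activity change from -70% to -50%; inactive means maximum activity change above -50%.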 The entries come from a sample that favours actives as a whole.
On the % scale 0 is the no-effect control and ±100 the full control effect.

This assay deals with Potassium voltage-gated channel subfamily H member 2, brain isoform KCNH2 3.1 (human). The assay can be described thus: qHTS for Inhibitors of KCHN2 3.1: Mutant qHTS. The settings on record: U2OS KCNH2 3.1, thallium flux FluxOr; hits give low values. The method in brief: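 Virally transduced U2OS (3.1 isoform, 4 h infection in dark at RT) → overnight 37 C → FluxOr + Red40 in HBSS/HEPES, 45 min → stimulation buffer, 2 min kinetic read → rate constant vs DMSO controls.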
In general terms: In qHTS, concentration-response curves come from the screen itself.
In the case of `CCCNC(=O)c1ccc(N2CCC3(CC2)CC(c2ccc(Cl)cc2)=NO3)c([N+](=O)[O-])c1`, the activity change was -83.7% (active).
In the case of `O=C(NCCN1CCOCC1)/C(=C/c1ccc(F)cc1)NC(=O)c1ccccc1` it was -9.2% (inactive); in that of `CC(C)(C)N(CC#CCC(O)(c1ccccc1)C1CCCC1)CCO` (stereo unspecified), -6.97% (inactive); in that of `COc1ccc(NC(=O)C2=CC(c3ccc(OC)c(OC)c3)=NS(=O)(=O)N2C)cc1`, -5.31% (inactive).
In the case of `Cc1ccccc1S(=O)(=O)N1[C@@H](c2cccc(Cl)c2)C(C(=O)O)=CC[C@H]1c1ccc(Cl)cc1` it was 10% (inactive); in that of `COCCCn1c(C(=O)NC2CCCCC2)cc2c(=O)n3cccc(C)c3nc21`, 5.72% (inactive).
Consider `Cc1ccc2c(CN3CCN(S(=O)(=O)c4ccccc4C(F)(F)F)CC3)cc(=O)oc2c1`, for which the activity change is -74.7% (active).
As for `COc1ccc2[nH]c(=O)c(CN(CC3CCCO3)C(=O)Nc3ccccc3)cc2c1` (stereo unspecified), the activity change was 8.12% (inactive).
Turning to `COCC(=O)Nc1c(C(=O)N2CCCC2)oc2ccccc12`, the activity change is 6.72% (inactive).
In the case of `O=C1OCCC1=COCCCCOC=C1CCOC1=O` it was 5.66% (inactive); in that of `Cc1ccc(C(=O)NC(C)c2ccccc2)cc1Br` (stereo unspecified), -9.99% (inactive); in that of `CCC(C)(C)n1nnnc1C(c1ccccc1OC)N1CCSCC1` (stereo unspecified), -86.1% (active).
As for `O=C(O)C(=Cc1ccc([N+](=O)[O-])cc1)CCc1ccccc1`, the figure is -2.12% (inactive).
In the case of `Cc1cccc(S(=O)(=O)N(C)C[C@@H]2OCc3cnnn3CCCC(=O)N([C@H](C)CO)C[C@@H]2C)c1` it was 15.7% (inactive); in that of `O=C1c2ccccc2-c2ccccc2NC1O` (stereo unspecified), 2.59% (inactive); in that of `CC(=O)Nc1c(-c2ccc(C)cc2)nc2ccc(Cl)cn12`, 2.86% (inactive).
Consider `COc1cccc(-c2noc(C3CCCN(C(=O)c4ccc(F)cc4)C3)n2)c1` (stereo unspecified), for which the activity change was 16.8% (inactive).
As for `Cc1ccc(S(=O)(=O)N2CCOCC2)cc1NC(=O)CSc1nnc(N)s1`, the figure is 1.46% (inactive); as for `O[C@@H]1C[C@H](c2ccccc2)N(Cc2cccs2)C[C@H]1n1cc(C2CC2)nn1`, -10.3% (inactive); as for `Cc1cccc(NC(=O)CSCC(=O)Nc2nnc(C3CC3)s2)c1`, -6.65% (inactive).
As for `C=CCNC(=O)COC(=O)c1ccccc1C(=O)N(C)C1CCCCC1`, the figure is -110% (active); as for `Cc1ccccc1NC(=O)Cc1nc(COC(=O)C(C)(C)Oc2ccc(Cl)cc2)cs1`, 0.0076% (inactive).
In the case of `C[C@H](CO)N1C[C@H](C)[C@H](CN(C)C(=O)Nc2ccc3c(c2)OCO3)Oc2ncc(Br)cc2C1=O` it was 12.1% (inactive); in that of `Cc1ccc(NC(=O)CSc2nnc(-c3cnccn3)n2Cc2ccco2)cc1C`, 3.68% (inactive).
As to `CC1CCCC(NC(=O)COC(=O)c2ccccc2C(=O)N(C)C2CCCCC2)C1C` (stereo unspecified), the activity change is 7.73% (inactive).
In the case of `O=C(c1ccc(Cl)c([N+](=O)[O-])c1)N1CCN(c2ccccc2)CC1` it was 9.67% (inactive); in that of `COCCCNC(=O)COc1cc(C)c(Cl)c(C)c1`, 30.5% (inactive).
As for `COc1ccccc1NC(=O)C(CC(=O)O)Cc1cc(C)cc(C)c1` (stereo unspecified), the figure is 12.9% (inactive); as for `O=C(NCCCN1CCN(c2ccc(F)cc2)CC1)Nc1ccc([N+](=O)[O-])cc1`, -86.7% (active); as for `CCOc1ccc(CN2CCN(CCCc3ccccc3)C(CCO)C2)cc1` (stereo unspecified), -77.7% (active).
Regarding `COc1ccc(C(=O)C2CCCN(Cc3cccn3-c3ccccn3)C2)c(C)c1` (stereo unspecified), the activity change was -108% (active).
In the case of `COc1ccccc1C(CNC(=O)c1cccc(S(=O)(=O)Nc2ccc(F)cc2)c1)N(C)C` (stereo unspecified) it was 0.933% (inactive).
In the case of `COCCCn1c(=O)/c(=C/c2ccccc2OC(C)C)s/c1=C(\C#N)C(=O)Nc1ccc(C(=O)O)cc1` it was 1.1% (inactive); in that of `CCc1nccn1S(=O)(=O)c1cccc([N+](=O)[O-])c1`, -98.3% (active); in that of `COc1cc(CN2CCC(n3nccc3NC(=O)CCCc3ccccc3)CC2)ccc1O`, -32.8% (inactive).
In the case of `O=C(C1CCN(C2CCN(Cc3cccc4c3OCO4)CC2)CC1)N1CCOCC1` it was 1.54% (inactive); in that of `Cc1ccc(NC(=S)N/N=C2/CCCc3c(C)cc(C)cc32)cc1`, -3.22% (inactive); in that of `C[C@H]1Cn2cnc(C(=O)N[C@@H](Cc3c[nH]c4ccccc34)C(=O)OC(C)(C)C)c2C(=O)N1`, -11.5% (inactive).
For the compound `Cc1ccc(COc2ccc(/C=N/NC(=O)CN3CCCCC3)cc2)cc1`, the activity change was -108% (active).
As for `O=C(NCCc1ccccc1)/C(=C\c1ccc([N+](=O)[O-])cc1)NC(=O)c1ccccc1`, the activity change is -33.9% (inactive).
As for `c1ccc(C2c3[nH]c4ccccc4c3CCN2Cc2cccn2-c2cccnc2)nc1` (stereo unspecified), the figure is 7.54% (inactive).
In the case of `COc1ccc(C(CCNCc2ccccc2F)c2ccc(F)cc2)cc1` (stereo unspecified) it was -100% (active).
With `CCCn1c(C(Cc2ccccc2)NC(=O)COC)nc2ccccc21` (stereo unspecified), the activity change was -1.15% (inactive).
In the case of `Cc1cc(OCC(=O)Nc2nccs2)c2c(C)c(C)c(=O)oc2c1` it was -8.76% (inactive); in that of `Cc1cc2c3ccccc3[nH]c(=O)n2n1`, -1.28% (inactive); in that of `CCOC(=O)C(=Cc1ccccc1)C(=O)c1ccccc1`, -13.1% (inactive).
As for `C[C@@H]1CN([C@@H](C)CO)S(=O)(=O)c2ccc(C#Cc3cccc(F)c3)cc2O[C@H]1CN(C)S(=O)(=O)c1cn(C)cn1`, the figure is 7.52% (inactive); as for `CN1OC[C@@H]2CN(C(=O)c3ccc(-c4ccccc4)cc3)[C@H](c3ccc(-c4cccc(F)c4)cc3)C[C@@H]21`, -5.34% (inactive).
`C=CCn1c(C23CC4CC(CC(C4)C2)C3)n[nH]c1=S`: the activity change is -5.08% (inactive).
For `C=CCn1nc(C(=O)OCC)cc1-c1sc(NC(=O)c2ccccc2)nc1C`, the activity change is 21.3% (inactive).
Take `COc1cc(C=NC2CCCCC2)ccc1O`: the activity change is -7.89% (inactive).
With `CSc1ccc(NC(=O)N2CC(C)OC(C)C2)cc1` (stereo unspecified), the activity change was 8.24% (inactive).
In the case of `O=C(NCC(F)(F)F)c1ccc(S(=O)(=O)NCCc2ccc3c(c2)OCCO3)cc1`, the activity change was -2.33% (inactive).
As for `CCOc1ccc(C2c3[nH]c4ccccc4c3CCN2Cc2cn(CC)nc2C)cc1` (stereo unspecified), the figure is -7.11% (inactive); as for `CN(C)/C=C(/C(=O)c1ccc(Cl)cc1)S(=O)(=O)c1ccccc1`, 3.05% (inactive); as for `COc1ccc(CSc2nc(N3CCOCC3)c3c(c2C#N)CC(C)(C)OC3)cc1`, -85.2% (active).

(Values after PubChem BioAssay AID720553 (National Center for Advancing Translational Sciences (NCATS), 2013).)
